PubChem BioAssay (Tox21)
Inconclusive results are not listed. Unmarked numbers belong to inactive results. Calls come from the whole dose curve.

experiment: qHTS assay for small molecule agonists of the p53 signaling pathway - cell viability (AID 651633); conditions: p53RE-bla HCT-116 viability, ATP luminescence, 16 h; series mostly up to 83.3 µM; activity change, negative = cytotoxicity: at the top concentration;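 note: p53RE-bla HCT reporter cells with a stable beta-lactamase p53 reporter; nearly all actives have a fitted effect of over 30% in size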
Outline: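 p53RE-bla cells, seeded at 4,000 per well and rested 5 h at 37 C/5% CO2, received compounds in DMSO for 16 h at 37 C. CellTiter-Glo was then added, and luminescence was read after 30 min at room temperature to gauge cytotoxicity.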
% is set by controls: 0 for no effect and ±100 for the full control effect.

With Cc1ccc(Br)cc1 as the compound, how does the “activity change, negative = cytotoxicity” value read?
Its value is -14.5%.

For C=CC(=O)OCCOCCOCC, which “activity change, negative = cytotoxicity” value is on record?
Its value is 24.4%.

For CC(C)OCCO, which “activity change, negative = cytotoxicity” value is on record?
Its value is -11.8%.

Which “activity change, negative = cytotoxicity” value does the source give for N#Cc1ccccc1C#N here?
Its value is -20.1%.

Which “activity change, negative = cytotoxicity” value does the source give for CN(C)CCc1c[nH]c2ccc(C[C@H]3COC(=O)N3)cc12 here?
Its value is 18.5%.

Which “activity change, negative = cytotoxicity” value does the source give for COC(=O)N/N=C/c1c[n+]([O-])c2ccccc2[n+]1[O-] here?
The value was 23.7%.

Which “activity change, negative = cytotoxicity” value does the source give for CCCCCCCCCCCCCCCC/C=C/C1CC(=O)OC1=O (stereo not given) here?
Its value is 15.1%.

With COCc1nnc(-c2ccc[n+]([O-])c2)n1-c1c(Cl)c(Cl)cc2[nH]c(=O)c(=O)[nH]c12 as the compound, how does the “activity change, negative = cytotoxicity” value read?
Its value is 17.2%.

Which “activity change, negative = cytotoxicity” value does the source give for NS(=O)(=O)c1cc2c(cc1C(F)(F)F)NCNS2(=O)=O here?
Its value is 17% [at 39.1 µM].

experiment: qHTS assay for small molecules that induce genotoxicity in human embryonic kidney cells expressing luciferase-tagged ATAD5 - cell viability (AID 651634); conditions: HEK293T ATAD5-luc cells viability, CellTiter-Fluor, 15.5 h; series mostly up to 83.3 µM; activity, negative = cytotoxicity: at the top concentration; note: nearly all actives have a fitted effect of over 25% in size
Outline: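 15.5 hr compound or vehicle exposure of HEK293T cells expressing luciferase-tagged ATAD5 at 37C; live-cell protease activity is read by fluorescence after 30 min of CellTiter-Fluor.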

Which “activity, negative = cytotoxicity” value does the source give for CC(=O)SCC(CC(=O)c1ccc(C)cc1)C(=O)O (stereo not given) here?
The value was 8.13%.

For CCCCCCC(=O)c1ccccc1, which “activity, negative = cytotoxicity” value is on record?
Its value is 5.88%.

Which “activity, negative = cytotoxicity” value does the source give for CC(=O)c1ccc2ccc3ccccc3c2c1 here?
Its value is 36.1%.

For CC(=O)OCC(=O)[C@@]1(O)CC[C@H]2[C@@H]3CCC4=CC(=O)C=C[C@]4(C)[C@H]3[C@@H](O)C[C@@]21C, which “activity, negative = cytotoxicity” value is on record?
The value was 8.45%.

For CCCCCCCCS(=O)(=O)O, which “activity, negative = cytotoxicity” value is on record?
The value was 11.1% [at 95.3 µM].

For CCCCCCCCCCCCCCCC(=O)OC, which “activity, negative = cytotoxicity” value is on record?
The value was 19.2% [at 39.1 µM].

Which “activity, negative = cytotoxicity” value does the source give for COc1cc(NS(=O)(=O)c2ccc(N)cc2)ncn1 here?
Its value is 8.05% [at 39.1 µM].

For O=S(=O)(O)c1cc(I)c(O)c2ncccc12, which “activity, negative = cytotoxicity” value is on record?
The value was 11.2%.

For C[C@H]1COc2c(C3(N)CC3)c(F)cc3c(=O)c(C(=O)O)cn1c23, which “activity, negative = cytotoxicity” value is on record?
The value was 15.6%.

Which “activity, negative = cytotoxicity” value does the source give for CC(C)(O)CCCC1=CCC(C=O)CC1 (stereo not given) here?
The value was 11.8% [at 95.3 µM].

With O=Cc1ccccc1S(=O)(=O)O as the compound, how does the “activity, negative = cytotoxicity” value read?
Its value is 24.8%.

For CC[C@@]1(c2ccccc2)NC(=O)N(C)C1=O, which “activity, negative = cytotoxicity” value is on record?
The value was 8.39%.

With c1cc2ccc3ccc4ccc5cccc6c(c1)c2c3c4c56 as the compound, how does the activity, negative = cytotoxicity read?
The activity, negative = cytotoxicity was 31.3% [at 3.63 µM].

Which “activity, negative = cytotoxicity” value does the source give for CCN1CCN(C(=O)N[C@@H](C(=O)N[C@@H]2C(=O)N3[C@@H]2SC(C)(C)[C@H]3C(=O)O)c2ccccc2)C(=O)C1=O here?
The value was 8.19%.

For O=C(O)Cc1c(Cl)ccc(Cl)c1Cl, which “activity, negative = cytotoxicity” value is on record?
Its value is 29.3%.

For CC(C)(O)c1ccc(C(C)(C)O)cc1, which “activity, negative = cytotoxicity” value is on record?
The value was 13.7%.

For NC(=O)CC[C@@H](N)C(=O)O, which “activity, negative = cytotoxicity” value is on record?
The value was 9.09%.

With CCCCCC(CC)OC(=O)CCCOc1ccc(Cl)cc1Cl (stereo not given) as the compound, how does the “activity, negative = cytotoxicity” value read?
The value was 14.3%.

For O=C(O)/C=C(\CC(=O)O)C(=O)O, which “activity, negative = cytotoxicity” value is on record?
The value was 20%.

Which “activity, negative = cytotoxicity” value does the source give for C/C(=N\O)c1ccc(OCC(=O)N2CCCCC2)cc1 here?
Its value is 13.1%.

For Cc1ccc(Br)cc1, which “activity, negative = cytotoxicity” value is on record?
Its value is 9.77%.

Which “activity, negative = cytotoxicity” value does the source give for C=CC(=O)OCCOCCOCC here?
The value was 4.06%.

For CC(C)OCCO, which “activity, negative = cytotoxicity” value is on record?
Its value is 9.78%.

With CCOC(=O)CC as the compound, how does the “activity, negative = cytotoxicity” value read?
Its value is -2.01%.

Which “activity, negative = cytotoxicity” value does the source give for N#Cc1ccccc1C#N here?
The value was -4.77%.

With O=C(O)COc1ccc2ccccc2c1 as the compound, how does the “activity, negative = cytotoxicity” value read?
The value was 5.7%.

For COC(=O)N/N=C/c1c[n+]([O-])c2ccccc2[n+]1[O-], which “activity, negative = cytotoxicity” value is on record?
The value was -10%.

With CCCCCCCCCCCCCCCC/C=C/C1CC(=O)OC1=O (stereo not given) as the compound, how does the “activity, negative = cytotoxicity” value read?
The value was 11.5%.

With COCc1nnc(-c2ccc[n+]([O-])c2)n1-c1c(Cl)c(Cl)cc2[nH]c(=O)c(=O)[nH]c12 as the compound, how does the “activity, negative = cytotoxicity” value read?
Its value is 8.15%.

For NS(=O)(=O)c1cc2c(cc1C(F)(F)F)NCNS2(=O)=O, which “activity, negative = cytotoxicity” value is on record?
Its value is -21.9% [at 39.1 µM].

experiment: qHTS assay for small molecule disruptors of the mitochondrial membrane potential - cell viability (AID 720634); conditions: HepG2 viability, ATP luminescence (CellTiter-Glo), 1 h; series mostly up to 83.2 µM; activity change, negative = cytotoxicity: at the top concentration;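 note: human HepG2 liver cancer cells; nearly all actives have a fitted effect of over 20% in size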
Outline: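 In this qHTS format, HepG2 cells plated overnight were pinned with compound, incubated 1 hr, and assayed for ATP luminescence with CellTiter-Glo after m-MPI dye addition.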

For CC(=O)SCC(CC(=O)c1ccc(C)cc1)C(=O)O (stereo not given), which “activity change, negative = cytotoxicity” value is on record?
The value was 5.59%.

For CCCCCCC(=O)c1ccccc1, which “activity change, negative = cytotoxicity” value is on record?
Its value is -7.92%.

With CC(=O)c1ccc2ccc3ccccc3c2c1 as the compound, how does the “activity change, negative = cytotoxicity” value read?
Its value is -13.2%.

With CC(=O)OCC(=O)[C@@]1(O)CC[C@H]2[C@@H]3CCC4=CC(=O)C=C[C@]4(C)[C@H]3[C@@H](O)C[C@@]21C as the compound, how does the “activity change, negative = cytotoxicity” value read?
Its value is -6.3%.

For CCCCCCCCS(=O)(=O)O, which “activity change, negative = cytotoxicity” value is on record?
The value was 11.8% [at 95.3 µM].

With COc1cc(NS(=O)(=O)c2ccc(N)cc2)ncn1 as the compound, how does the “activity change, negative = cytotoxicity” value read?
The value was -5.05% [at 39.1 µM].

For O=S(=O)(O)c1cc(I)c(O)c2ncccc12, which “activity change, negative = cytotoxicity” value is on record?
Its value is 4.14%.

For C[C@H]1COc2c(C3(N)CC3)c(F)cc3c(=O)c(C(=O)O)cn1c23, which “activity change, negative = cytotoxicity” value is on record?
The value was -2.33%.

For CC(C)(O)CCCC1=CCC(C=O)CC1 (stereo not given), which “activity change, negative = cytotoxicity” value is on record?
The value was -4.46% [at 95.3 µM].

Which “activity change, negative = cytotoxicity” value does the source give for C=CCN1CCc2nc(N)sc2CC1 here?
Its value is 0.854%.

Which “activity change, negative = cytotoxicity” value does the source give for O=Cc1ccccc1S(=O)(=O)O here?
Its value is 3.86%.

With CC[C@@]1(c2ccccc2)NC(=O)N(C)C1=O as the compound, how does the “activity change, negative = cytotoxicity” value read?
Its value is -0.519%.

With c1cc2ccc3ccc4ccc5cccc6c(c1)c2c3c4c56 as the compound, how does the activity change, negative = cytotoxicity read?
Its activity change, negative = cytotoxicity is 7.58% [at 3.63 µM].

For CCN1CCN(C(=O)N[C@@H](C(=O)N[C@@H]2C(=O)N3[C@@H]2SC(C)(C)[C@H]3C(=O)O)c2ccccc2)C(=O)C1=O, which “activity change, negative = cytotoxicity” value is on record?
Its value is 6.03%.

With O=C(O)Cc1c(Cl)ccc(Cl)c1Cl as the compound, how does the “activity change, negative = cytotoxicity” value read?
The value was 19%.

Which “activity change, negative = cytotoxicity” value does the source give for CC(C)(O)c1ccc(C(C)(C)O)cc1 here?
Its value is 10.5%.

For NC(=O)CC[C@@H](N)C(=O)O, which “activity change, negative = cytotoxicity” value is on record?
Its value is 13%.

For CCCCCC(CC)OC(=O)CCCOc1ccc(Cl)cc1Cl (stereo not given), which “activity change, negative = cytotoxicity” value is on record?
Its value is 4.38%.

Which “activity change, negative = cytotoxicity” value does the source give for O=C(O)/C=C(\CC(=O)O)C(=O)O here?
Its value is 4.1%.

Which “activity change, negative = cytotoxicity” value does the source give for O=C(O)CCC(=O)Nc1ccc(S(=O)(=O)Nc2nccs2)cc1 here?
Its value is 4.19% [at 39.1 µM].

For C/C(=N\O)c1ccc(OCC(=O)N2CCCCC2)cc1, which “activity change, negative = cytotoxicity” value is on record?
Its value is 19.3%.

For Cc1ccc(Br)cc1, which “activity change, negative = cytotoxicity” value is on record?
Its value is 2.03%.

For C=CC(=O)OCCOCCOCC, which “activity change, negative = cytotoxicity” value is on record?
The value was -10.1%.

Which “activity change, negative = cytotoxicity” value does the source give for CC(C)OCCO here?
Its value is 11.8%.

With CCOC(=O)CC as the compound, how does the “activity change, negative = cytotoxicity” value read?
Its value is 14.7%.

With N#Cc1ccccc1C#N as the compound, how does the “activity change, negative = cytotoxicity” value read?
Its value is 4.93%.

Which “activity change, negative = cytotoxicity” value does the source give for CN(C)CCc1c[nH]c2ccc(C[C@H]3COC(=O)N3)cc12 here?
The value was -6.51%.

For O=C(O)COc1ccc2ccccc2c1, which “activity change, negative = cytotoxicity” value is on record?
The value was 12.8%.

For COC(=O)N/N=C/c1c[n+]([O-])c2ccccc2[n+]1[O-], which “activity change, negative = cytotoxicity” value is on record?
The value was -4.66%.

For COCc1nnc(-c2ccc[n+]([O-])c2)n1-c1c(Cl)c(Cl)cc2[nH]c(=O)c(=O)[nH]c12, which “activity change, negative = cytotoxicity” value is on record?
Its value is 2.35%.

For NS(=O)(=O)c1cc2c(cc1C(F)(F)F)NCNS2(=O)=O, which “activity change, negative = cytotoxicity” value is on record?
Its value is -10.3% [at 39.1 µM].
